Experimental data from PubChem BioAssay AID2401 (Southern Research Specialized Biocontainment Screening …, 2010).
Out of some 2,200 compounds screened, about 530 (24%) were called active. A selection follows. Entries with a potency or affinity are not part of this list. Unmarked numbers belong to inactive results.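 How the source made its calls: active means inhibition above a set limit at one or more concentrations of the dose series; inactive means inhibition under that limit at every dose.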

Experiment: nmpC-GFP reporter counter-screen in S. Typhimurium, dose response, counter-screen for PhoP regulon inhibitor project, Salmonella Typhimurium, GFP fluorescence (AID 2401);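 further: S. typhimurium with Mg-insensitive nmpC-GFP reporter grown at 10 µM Mg2+; drop in reporter fluorescence reflects general culture growth inhibition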
Conditions: 4 h; series mostly up to 150 µM; inhibition: at the top concentration

| Compound | inhibition [%] |
| --- | --- |
| CCOc1ccc(/C(O)=C2\C(=O)C(=O)N(CCN(C)C)C2c2cccc(OC)c2OC)cc1Cl (centres undefined) | -12.7 |
| Cc1ccc(OCc2nnc(SCC(=O)Nc3ccc4c(c3)OCO4)n2C)cc1 | -6.69 |
| BrC(=C\c1ccccc1)/C=N/N1CCN(c2ccccn2)CC1 | 9.97 |
| CCOC(=O)N1CCN(c2nc(C)c3c(n2)CCCC3=O)CC1 | -44.6 |
| COC(=O)C(C)N1C(=O)S/C(=C\c2cc(C)n(-c3ccccn3)c2C)C1=O (centres undefined) | -20.4 |
| Cc1ccc(-c2nc3ccccc3[nH]2)cc1NC(=S)NC(=O)c1ccccc1Br | 23.6 |
| Cc1c(NS(=O)(=O)c2ccc(N(C)C3CCCCC3)c([N+](=O)[O-])c2)c(=O)n(-c2ccccc2)n1C | -2.79 |
| Cc1cc(C)cc(CC(Cc2nc3ccccc3[nH]2)c2nc3ccccc3[nH]2)c1 (centres undefined) | 0.65 |
| COc1ccc(C(=O)N2CCN(C(=O)c3ccco3)CC2)cc1OC | 7.5 |
| Cc1cccc2cc(C#N)c(N3CCN(C)CC3)nc12 | 32.9 |
| NC(=O)c1c(NC(=O)CN2C(=O)CCC2=O)sc2c1CCCCC2 | -18.9 |
| CCOC(=O)c1c(NC(=O)Nc2ccc(C)cc2)sc2c1CCN(C)C2 | -18.4 |
| CC(C)(C)C1CCc2c(sc(NC(=O)c3cccs3)c2C(=O)N2CCCCC2)C1 (centres undefined) | 19.4 |
| CCCCCOC(=O)C1=C(C)Nc2nnnn2C1c1ccc(OC)c(OC)c1OC (centres undefined) | -24.2 |
| CCn1nnc(-c2ccccc2NS(=O)(=O)c2ccc(S(=O)(=O)N3CCCCCC3)cc2)n1 | -2.81 |
| O=C(CSc1ccc2c(c1)OCCO2)NCCc1ccc(Cl)cc1Cl | -35.5 |
| Cc1[nH]c2ccccc2c1C(c1ccncc1)N1CCN(c2ccc(F)cc2)CC1 (centres undefined) | 34.4 |
| Oc1ccc(C=Nc2ccc3ncccc3c2)c(O)c1 | 33.2 |
| Oc1ccc(C=Nc2cccc3ncccc23)c(O)c1 | -31.8 |
| CCCNC(=O)COC(=O)CCC(=O)c1ccc(F)cc1 | -5.02 |
| O=C1CC(N2CCN(Cc3ccccc3)CC2)C(=O)N1c1ccccc1 (centres undefined) | -12.2 |
| OCCN(Cc1ccccc1)Cc1ccc(Cl)cc1 | 2.5 |
| OCCNc1ccc(Cl)cc1 | -4.09 |

| Compound | inhibition [%] |
| --- | --- |
| O=C(CN1CCCCCC1)Nc1cccc(Br)c1 | -13.7 |
| COCCn1c(-c2ccccc2F)n[nH]c1=S | 8.43 |
| CCOC(=O)/C(=C/C=C/c1ccccc1)NC(=O)c1ccccc1 | -13.2 |
| O=c1cc(O)nc(SCc2ccccc2Cl)[nH]1 | -18.8 |
| O=C1c2ccccc2C(=O)N1CCCc1nc(-c2ccccn2)no1 | 11.4 |
| CC1=NN(c2ccc(Cl)cc2)C(=O)C1C(c1cccc(O)c1)c1c(C)[nH]n(-c2ccc(Cl)cc2)c1=O (centres undefined) | 16.4 |
| O=C(Nn1c(O)c(C=C2N=c3ccccc3=N2)sc1=S)c1ccc(Cl)cc1 | -14.3 |
| CCOC(=O)/C=C1\SCC(=O)N1CC(=O)NC1CCCCC1 | -17.8 |
| O=C(CN(c1ccc(F)cc1)S(=O)(=O)c1ccc2c(c1)OCCO2)NCc1cccnc1 | -9.61 |
| S=C(c1ccc2c(c1)OCO2)N1CCCC1 | 15 |
| COc1ccc(-c2cn[nH]c2-c2ccc(OCc3ccc([N+](=O)[O-])cc3)cc2O)cc1 | 17.3 |
| CCN1C(=O)/C(=C/N2CC(C)CC(C)C2)SC1=S (centres undefined) | -18.2 |
| O=C(N/N=C/c1cccn1-c1ccc([N+](=O)[O-])cc1)C(O)c1ccccc1 (centres undefined) | 24.9 |
| Cc1cc(C(=O)N/N=C/C=C/c2ccc3c(c2)OCO3)n[nH]1 | -14.9 |
| Cc1cc(C(=O)N/N=C/c2cccc([N+](=O)[O-])c2O)n[nH]1 | -8.52 |
| CC(=O)c1c(C)[nH]c(C(=O)CSc2nnc(-c3ccco3)n2Cc2ccccc2)c1C | -24.8 |
| Cn1cccc1C1NC(=O)c2c(sc3c2CCC(C(C)(C)C)C3)N1 (centres undefined) | 8.17 |
| Cc1nn(-c2ccccc2)c(C)c1C(=O)OC/C(O)=C(\C#N)c1nc2ccccc2[nH]1 | 4.56 |
| Cc1cc(C2=NNC(=NC3CC3)SC2)c(C)n1Cc1ccco1 | -13.5 |
| Cc1ccc(-c2nnc(SCC(=O)N3CCCc4ccccc43)n2N)cc1 | -11.9 |
| COC(=O)c1sc2nc(CSc3nc4ccc(C)cc4[nH]3)[nH]c(=O)c2c1C | -23.4 |
| CCOC(=O)C1=C(c2ccccc2)N=C2SCC(=O)N2C1c1ccc(O)c(OC)c1 (centres undefined) | 18.4 |
| CCOC(=O)c1cc2ccc(OC)c(OC)c2c(=O)s1 | -17.4 |

| Compound | inhibition [%] |
| --- | --- |
| C/C(=C\c1ccco1)C1Nc2cccc3cccc(c23)N1 | -7.01 |
| COc1ccc(OC)c(NC(=O)c2cc3c(Cl)nc4ccccc4c3s2)c1 | -3.31 |
| CCOC(=O)N1CCN(C(=O)c2ccc(NC(=O)c3ccc(C)cc3)cc2)CC1 | -6.04 |
| C/C(=N\Nc1nc2ccccc2[nH]1)c1cccs1 | -17.3 |
| C/C(=N\Nc1nc2ccccc2[nH]1)c1ccc(Cl)s1 | -35.5 |
| Cc1nc2ccccn2c1C(=O)N/N=C/c1ccccc1[N+](=O)[O-] | -6.8 |
| Cc1cc(/C=N\NC(=O)c2cccs2)c(C)n1-c1ccc2ncccc2c1 | 17.9 |
| COC(=O)c1cn(C(=O)c2cccs2)c2ccccc12 | -2.66 |
| COc1c(/C=N/Nc2nc(N3CCCCC3)nc(N3CCCCC3)n2)cccc1[N+](=O)[O-] | -12.5 |
| C=CCOc1ccc(CNc2nn[nH]n2)cc1 | -5.21 |
| O=C(CCN1CCc2ccccc2C1)Nc1ccccc1F | -20.9 |
| Cc1cc(-c2csc(NC(=O)c3ccc(C#N)cc3)n2)c(C)n1Cc1ccco1 | 36.1 |
| CCOC(=O)CSc1nc2c(sc(=S)n2-c2ccccc2)c(=O)n1-c1ccc(OC)cc1OC | -30.9 |
| O=c1[nH]c(SCc2nc3ccccc3c(=O)n2-c2ccccc2C(F)(F)F)nc2ccccc12 | -7.42 |
| C/C(=N\NC(=O)c1c(Cl)c(C)nn1C)c1cccc(NC(=O)COc2ccc(Cl)cc2)c1 | 5.43 |
| COc1ccc(C2COC(=O)C2=N)c(NC(=O)c2ccc(Cl)cc2)c1 (centres undefined) | 7.97 |
| CCCCCCNCc1cccc(Br)c1 | 2.93 |
| COc1ccc2c(c1)OC1=C(C(=O)CCC1)C2C1=C(O)CCCC1=O (centres undefined) | 16.2 |
| Cc1cccc(C(=O)Nc2nnc(Cc3c[nH]c4ccccc34)s2)c1 | 12.6 |
| Nc1ncncc1-c1ccc(Cl)cc1 | 34.2 |
| O=C(Nc1nc2ccc(SC(F)F)cc2s1)c1ccc2c(c1)S(=O)(=O)c1ccccc1C2=O | -12.6 |
| COC(=O)C1=C(CSc2nc3ccccc3o2)NC(=O)NC1c1cc(C)ccc1C (centres undefined) | -14 |
| Cc1cc(C)nc(N2CCCC(C(=O)Nc3ccc4nc(C)c(C)nc4c3)C2)n1 (centres undefined) | -21.6 |

| Compound | inhibition [%] |
| --- | --- |
| Cc1ccc(C)n1-c1cccc(N)c1 | 0.96 |
| O=C1CC(c2ccccc2)n2ncnc2N1 (centres undefined) | 11.9 |
| COC(OC)c1nc(SCC(=O)Nc2cccc(Cl)c2)ncc1C(=O)O | 21.8 |
| COc1ccc(Cl)cc1-c1nc(SCC(N)=O)n[nH]1 | -19.9 |
| COc1ccc([N+](=O)[O-])cc1NC(=O)C(C)OC(=O)c1ccccc1C(=O)c1ccc(Cl)cc1 (centres undefined) | -13.1 |
| COC(=O)c1ccc(COC(=O)c2ccccn2)cc1 | -12 |
| CC(O)c1ccc(OCCN(C)c2ccccn2)cc1 (centres undefined) | -2.97 |
| CC(C)Cc1oc(C(=O)O)cc1CN | 34 |
| c1ccc2oc(SCc3cn4ccccc4n3)nc2c1 | 26.3 |
| Cc1cc(C)n(-c2ccc(C(=O)Nc3nc4ccccc4s3)cc2)n1 | 11.3 |
| C(=N\c1nc2ccccc2n1CCN1CCCCC1)/c1cccs1 | -10.7 |
| CC(=O)c1cccc(NC(=O)Nc2cccs2)c1 | -12.9 |
| CC(C)(C)c1ccc(-c2n[nH]c(=S)n2/N=C/c2ccncc2)cc1 | 0.52 |
| COc1cccc(NC(=S)N/N=C2\CC(C)(C)Oc3ccc(O)cc32)c1 | -12 |
| N#CC(C#N)=c1ccc2c(c1)NC1(CCCCC1)N=2 | 30.4 |
| O=S1(=O)C=CC(Nc2ccccc2)C1 (centres undefined) | 2.14 |
| Brc1ccc(-c2cnc3n2CCCC3)cc1 | 1.27 |
| O=C(Nc1nccs1)c1cc(-c2ccco2)nc2ccccc12 | 19.2 |
| COc1ccccc1-c1cc(C(=O)Nc2cc(C)nn2-c2ccccc2)no1 | -9.01 |
| CCCOC(=O)C(C)n1cnc2sc(C)c(C)c2c1=O (centres undefined) | -22.4 |
| COc1cc(C)nc(Nc2nc(C)c(C(C)=O)s2)n1 | -27.4 |
| O=C(CSc1nnc(-c2cccs2)n1-c1ccccc1)NCc1ccc2c(c1)OCO2 | -11.6 |
| O=C(CCN1C(=O)c2ccccc2C1=O)Nc1ccc(-c2cn3ccsc3n2)cc1 | -11.9 |

| Compound | inhibition [%] |
| --- | --- |
| Cc1cccc(C)c1NC(=O)CSc1nnc(NC(=O)CN2CCOCC2)s1 | -25.4 |
| C(=N\N1CCN(C2c3ccccc3-c3ccccc32)CC1)/c1cccs1 | -18.1 |
| Cc1cc(/C=N/NC(=O)c2cccc([N+](=O)[O-])c2)c(C)n1-c1ccc(Cl)cc1Cl | 37.6 |
| COc1cc([N+](=O)[O-])ccc1NC(=O)CN(C)C | -22.9 |
| Cc1ccc(N=Nc2ccc(O)c(/C=N\NC(=O)c3ccc(N)cc3)c2)cc1C | -8.25 |
| O=C(N/N=C/C1C(c2ccccc2)C1(Cl)Cl)c1cccc(Cl)c1 (centres undefined) | 4.67 |
| O=C(N/N=C/c1ccc(Cl)cc1Cl)c1cccc(F)c1 | -20.8 |
| C/C(=N\NC(=O)C1CC1c1ccccc1)c1cccc([N+](=O)[O-])c1 (centres undefined) | 5.2 |
| Nc1nnc(CC(=O)N/N=C\c2cc([N+](=O)[O-])ccc2O)s1 | 4.52 |
| COc1cccc(NC(=O)NCCCN2CCN(c3ccc(F)cc3)CC2)c1 | 12.8 |
| COc1cc(C2C(C(=O)c3ccc(C)o3)=C(O)C(=O)N2CCc2ccccc2)ccc1O (centres undefined) | -22.6 |
| CC(C)NC(=O)CSc1nc(N)c(NC(=O)c2ccccc2F)c(=O)[nH]1 | 5.87 |
| Cc1ccc(Cl)cc1-c1ccc(/C=N/n2cnnc2)o1 | -25.3 |
| Cc1cccc(C)c1NC(=O)CCCSc1nnc(-c2ccc(Cl)cc2)n1-c1ccccc1 | -15 |
| CCCCn1c(-c2ccccc2)nc2c(=O)n(C)c(=O)[nH]c21 | -16.6 |
| Cc1noc(C)c1CSc1nc2ccccc2nc1NS(=O)(=O)c1ccc(Cl)cc1 | 14.2 |
| N/C(=N\OC(=O)Cc1ccc(Cl)cc1)c1cccnc1 | 7.23 |
| CC(=O)Nc1ccc(OC(=O)c2cccnc2)cc1 | -41 |
| N/C(=N\OC(=O)COc1ccc(Cl)cc1)c1cccnc1 | -0.64 |
| Cc1ccc2occ(/C=N/O)c(=O)c2c1 | 5.82 |
| C/C(=C\C(=O)c1cccnc1)Nc1ccc(O)cc1 | -1.89 |
| O=C1NN(c2ccccc2)C(=O)/C1=C\c1coc2ccc(O)cc2c1=O | 23.4 |
